Targets include hnRNP-A3 (Homo sapiens, UniProt P51991); eIF3-delta (Homo sapiens, UniProt O75821); G3BP-1 (Homo sapiens, UniProt Q13283); CELF5(3) (Homo sapiens, UniProt Q8N6W0); CPEB1 (Homo sapiens, UniProt Q9BZB8); hnRNP-A1 (Homo sapiens, UniProt P09651).
Holding throughout (test): protein domain microarray probed with biotinylated miRNA; Domain array: 20 mM Tris-HCl pH 7.4, 200 mM KCl, 0.2 mM EDTA, 0.05% NP40, 2 ug/ul heparin, overnight 4 C. ORF array: PBS pH 7.0 with RNase inhibitor, 100 ng RNA; high values mean tight binding
Holding throughout (details): ssRNA

The next test addresses T1, DAZ4 (Homo sapiens, UniProt Q86SG3).
T1 sequence: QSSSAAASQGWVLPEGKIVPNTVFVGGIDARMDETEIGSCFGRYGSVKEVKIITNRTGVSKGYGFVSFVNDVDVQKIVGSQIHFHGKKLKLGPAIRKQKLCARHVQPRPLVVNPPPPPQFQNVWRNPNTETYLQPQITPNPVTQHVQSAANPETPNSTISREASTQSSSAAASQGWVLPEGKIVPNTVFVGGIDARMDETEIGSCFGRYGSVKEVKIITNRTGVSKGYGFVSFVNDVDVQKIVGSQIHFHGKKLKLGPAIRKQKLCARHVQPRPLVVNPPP

The target in the next test is T2, hnRNP-M(1-2) (Homo sapiens, UniProt P52272).
T2 sequence: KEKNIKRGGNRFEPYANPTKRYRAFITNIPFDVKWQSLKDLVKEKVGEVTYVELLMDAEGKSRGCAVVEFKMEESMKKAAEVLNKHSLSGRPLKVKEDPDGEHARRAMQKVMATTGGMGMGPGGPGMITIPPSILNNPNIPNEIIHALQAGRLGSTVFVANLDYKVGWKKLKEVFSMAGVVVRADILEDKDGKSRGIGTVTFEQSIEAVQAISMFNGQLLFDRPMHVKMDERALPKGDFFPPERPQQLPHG

Another test has as its target T3, LARP7(2) (Homo sapiens, UniProt Q4G0J3).
T3 sequence: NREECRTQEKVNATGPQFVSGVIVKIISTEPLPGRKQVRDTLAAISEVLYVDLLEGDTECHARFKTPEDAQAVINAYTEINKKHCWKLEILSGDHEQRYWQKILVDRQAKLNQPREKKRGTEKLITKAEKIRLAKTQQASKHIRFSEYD

The next test concerns the target T4, DAZ1 (Homo sapiens, UniProt Q9NQZ3).
T4 sequence: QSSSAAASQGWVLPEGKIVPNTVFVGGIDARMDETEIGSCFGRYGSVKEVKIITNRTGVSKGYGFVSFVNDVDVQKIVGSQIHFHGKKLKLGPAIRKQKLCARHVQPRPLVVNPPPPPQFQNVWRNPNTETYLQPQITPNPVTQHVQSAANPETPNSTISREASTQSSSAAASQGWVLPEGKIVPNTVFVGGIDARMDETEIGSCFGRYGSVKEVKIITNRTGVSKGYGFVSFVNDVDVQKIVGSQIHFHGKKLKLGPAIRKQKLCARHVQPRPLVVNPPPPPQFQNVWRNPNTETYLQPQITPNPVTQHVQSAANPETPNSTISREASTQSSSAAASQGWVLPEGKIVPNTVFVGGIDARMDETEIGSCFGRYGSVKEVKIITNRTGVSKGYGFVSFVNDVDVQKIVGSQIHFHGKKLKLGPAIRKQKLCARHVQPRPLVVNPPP

The target of a further test is T5, DAZL (Homo sapiens, UniProt Q92904).
T5 sequence: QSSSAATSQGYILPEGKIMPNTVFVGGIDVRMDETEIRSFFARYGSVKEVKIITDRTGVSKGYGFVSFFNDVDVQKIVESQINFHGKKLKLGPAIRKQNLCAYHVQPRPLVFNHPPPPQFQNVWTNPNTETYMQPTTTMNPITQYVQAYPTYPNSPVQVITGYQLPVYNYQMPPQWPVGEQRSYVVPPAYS

The target of the next test is T6, hnRNP-A0 (Homo sapiens, UniProt Q13151).
T6 sequence: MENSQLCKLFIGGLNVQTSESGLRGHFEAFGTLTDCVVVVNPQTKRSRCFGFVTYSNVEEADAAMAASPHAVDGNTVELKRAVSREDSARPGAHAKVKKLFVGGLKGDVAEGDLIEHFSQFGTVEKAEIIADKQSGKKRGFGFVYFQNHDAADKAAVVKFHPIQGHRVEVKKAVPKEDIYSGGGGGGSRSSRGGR

The target of the next test is T7, NeuN (Homo sapiens, UniProt A6NFN3).
T7 sequence: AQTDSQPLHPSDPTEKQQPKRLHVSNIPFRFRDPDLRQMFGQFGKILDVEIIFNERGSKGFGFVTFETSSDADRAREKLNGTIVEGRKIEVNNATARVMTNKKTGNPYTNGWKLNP

Another test deals with T8, CPEB4 (Homo sapiens, UniProt Q17RY0).
T8 sequence: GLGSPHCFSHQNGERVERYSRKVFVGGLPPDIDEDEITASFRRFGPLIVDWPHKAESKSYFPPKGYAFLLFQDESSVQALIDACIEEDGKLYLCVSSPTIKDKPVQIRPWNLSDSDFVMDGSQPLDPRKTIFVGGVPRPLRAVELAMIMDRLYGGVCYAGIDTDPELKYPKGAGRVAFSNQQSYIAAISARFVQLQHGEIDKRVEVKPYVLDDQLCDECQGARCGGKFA

Another test has as its target T9, MYEF2(3) (Homo sapiens, UniProt Q9P2K5).
T9 sequence: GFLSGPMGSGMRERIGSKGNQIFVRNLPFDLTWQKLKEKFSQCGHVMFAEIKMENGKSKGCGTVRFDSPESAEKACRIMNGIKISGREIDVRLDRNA

For another test, the target named is T10, CstF-64T (Homo sapiens, UniProt Q9H0L4).
T10 sequence: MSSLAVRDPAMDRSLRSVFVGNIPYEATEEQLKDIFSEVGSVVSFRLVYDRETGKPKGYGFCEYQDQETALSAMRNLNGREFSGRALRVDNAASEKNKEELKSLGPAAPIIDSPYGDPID

The next test concerns the target T11, hnRNP-R (Homo sapiens, UniProt O43390).
T11 sequence: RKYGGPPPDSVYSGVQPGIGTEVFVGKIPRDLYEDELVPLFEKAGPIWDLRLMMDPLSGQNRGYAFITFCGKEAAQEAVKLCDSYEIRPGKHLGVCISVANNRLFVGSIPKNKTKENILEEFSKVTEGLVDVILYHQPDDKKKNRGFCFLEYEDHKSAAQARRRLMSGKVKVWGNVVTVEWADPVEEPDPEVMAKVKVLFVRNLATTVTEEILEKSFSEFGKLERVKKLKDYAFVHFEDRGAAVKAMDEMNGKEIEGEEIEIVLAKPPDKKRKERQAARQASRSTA

In the next test the target is T12, LKAP (Homo sapiens, UniProt Q9Y4F3).
T12 sequence: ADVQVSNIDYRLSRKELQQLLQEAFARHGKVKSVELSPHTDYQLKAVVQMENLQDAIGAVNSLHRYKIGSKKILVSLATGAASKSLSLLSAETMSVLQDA

The next test addresses T13, NOL8 (Homo sapiens, UniProt Q76FK4).
T13 sequence: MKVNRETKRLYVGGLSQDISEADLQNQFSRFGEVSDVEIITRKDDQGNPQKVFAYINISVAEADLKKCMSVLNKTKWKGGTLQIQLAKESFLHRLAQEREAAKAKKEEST

The target in a further test is T14, hnRNP-2H9 (Homo sapiens, UniProt P31942).
T14 sequence: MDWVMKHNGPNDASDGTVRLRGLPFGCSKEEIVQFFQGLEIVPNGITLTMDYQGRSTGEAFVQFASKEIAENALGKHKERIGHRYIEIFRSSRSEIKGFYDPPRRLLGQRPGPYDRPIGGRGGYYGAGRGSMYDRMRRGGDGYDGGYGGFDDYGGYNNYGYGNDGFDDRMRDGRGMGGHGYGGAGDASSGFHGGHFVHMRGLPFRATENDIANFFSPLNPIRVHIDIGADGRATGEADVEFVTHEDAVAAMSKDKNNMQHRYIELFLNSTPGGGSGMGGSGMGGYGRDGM

CPEB1, sequence (Q9BZB8 290-531): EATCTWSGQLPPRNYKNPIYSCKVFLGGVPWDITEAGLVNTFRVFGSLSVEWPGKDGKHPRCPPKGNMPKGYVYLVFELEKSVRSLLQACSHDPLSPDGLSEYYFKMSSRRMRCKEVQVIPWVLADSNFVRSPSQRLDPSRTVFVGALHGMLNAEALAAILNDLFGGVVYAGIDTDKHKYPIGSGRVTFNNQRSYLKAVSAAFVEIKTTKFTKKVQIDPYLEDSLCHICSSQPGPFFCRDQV
hnRNP-A3, sequence (P51991 15-225): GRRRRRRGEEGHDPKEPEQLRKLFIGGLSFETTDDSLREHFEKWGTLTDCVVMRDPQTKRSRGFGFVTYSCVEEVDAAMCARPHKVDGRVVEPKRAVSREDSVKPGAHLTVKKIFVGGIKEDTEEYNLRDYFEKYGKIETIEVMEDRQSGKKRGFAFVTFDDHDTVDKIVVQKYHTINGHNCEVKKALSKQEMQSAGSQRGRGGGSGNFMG
CELF5(3), sequence (Q8N6W0 376-485): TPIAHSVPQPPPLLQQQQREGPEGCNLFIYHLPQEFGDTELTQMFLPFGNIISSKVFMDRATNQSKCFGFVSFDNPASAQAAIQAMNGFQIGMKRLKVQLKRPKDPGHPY
eIF3-delta, sequence (O75821 220-320, stated change not applied): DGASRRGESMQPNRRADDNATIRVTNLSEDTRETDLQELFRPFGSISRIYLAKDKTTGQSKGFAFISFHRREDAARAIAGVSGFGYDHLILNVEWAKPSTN
G3BP-1, sequence (Q13283 320-435): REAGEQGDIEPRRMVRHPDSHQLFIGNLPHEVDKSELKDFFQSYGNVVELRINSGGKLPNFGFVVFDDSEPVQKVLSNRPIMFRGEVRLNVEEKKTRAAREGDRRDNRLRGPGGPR
hnRNP-A1, sequence (P09651 1-205): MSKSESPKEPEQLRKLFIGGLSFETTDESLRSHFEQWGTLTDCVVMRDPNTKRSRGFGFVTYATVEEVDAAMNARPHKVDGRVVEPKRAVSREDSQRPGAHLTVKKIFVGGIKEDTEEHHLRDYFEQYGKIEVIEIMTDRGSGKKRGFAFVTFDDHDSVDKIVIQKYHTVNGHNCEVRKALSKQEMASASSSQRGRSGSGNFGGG

Regarding UAGCUUAUCAGACUGAUGUUGA, the binding signal with DAZ4 is 570 ± 34.9 fluorescence intensity; in the test with hnRNP-M(1-2) it was 584 ± 19 fluorescence intensity; in the test with hnRNP-A3, 80.5 ± 23 fluorescence intensity; in the test with LARP7(2), 66.2 ± 4.35 fluorescence intensity; with eIF3-delta it was 20.5 ± 2.47 fluorescence intensity; with DAZ1, 550 ± 15.3 fluorescence intensity. Further, the binding signal was 219 ± 29.7 fluorescence intensity with G3BP-1; 238 ± 9.04 fluorescence intensity with DAZL; 153 ± 38.7 fluorescence intensity with hnRNP-A0; 1430 ± 113 fluorescence intensity with NeuN; 52.4 ± 15.6 fluorescence intensity with CPEB4; 118 ± 40.8 fluorescence intensity with CELF5(3). In addition, the binding signal was 37.9 ± 2.09 fluorescence intensity in the test with CPEB1, 39.3 ± 2.37 fluorescence intensity in the test with MYEF2(3) and 109 ± 3.13 fluorescence intensity with CstF-64T.

For the sequence UGAGGUAGUAGGUUGUGUGGUU, the binding signal with DAZ4 stood at 843.32 ± 0.516 fluorescence intensity; in the test with hnRNP-M(1-2), 1470 ± 31 fluorescence intensity; with hnRNP-A3, 1660 ± 31.6 fluorescence intensity; in the test with LARP7(2) it was 632 ± 5.09 fluorescence intensity; with hnRNP-A1 it was 77.3 ± 27.2 fluorescence intensity; in the test with eIF3-delta, 338 ± 7.23 fluorescence intensity. Besides, the binding signal with hnRNP-R stood at 693 ± 1.68 fluorescence intensity; with LKAP, 91.94 ± 0.665 fluorescence intensity; with DAZ1 it was 709 ± 20.1 fluorescence intensity; with G3BP-1, 1380 ± 17 fluorescence intensity; with DAZL it was 433 ± 5.39 fluorescence intensity; with NOL8, 66.3 ± 9.47 fluorescence intensity. The binding signal in the test with hnRNP-A0 was 2115 ± 15 fluorescence intensity; with NeuN, 1967 ± 2.72 fluorescence intensity; with hnRNP-2H9, 443 ± 62 fluorescence intensity; in the test with CPEB4, 290 ± 49.8 fluorescence intensity; with CELF5(3) it was 1040 ± 35.6 fluorescence intensity; in the test with CPEB1 it was 462.1 ± 2.31 fluorescence intensity. Also, the binding signal was determined as 635 ± 16.7 fluorescence intensity with MYEF2(3) and 1870 ± 24.6 fluorescence intensity with CstF-64T.

As to CAGUGCAAUGAUGAAAGGGCAU, the binding signal came out at 178.74 ± 0.0495 fluorescence intensity in the test with DAZ4; 946.9 ± 2.02 fluorescence intensity with hnRNP-M(1-2); 1370 ± 25 fluorescence intensity with hnRNP-A3; 288 ± 8.61 fluorescence intensity in the test with LARP7(2); 40.7 ± 3.35 fluorescence intensity with hnRNP-A1; 113 ± 14 fluorescence intensity with eIF3-delta. Further, the binding signal came out at 113 ± 6.25 fluorescence intensity with hnRNP-R; 37.5 ± 1.56 fluorescence intensity with LKAP; 153 ± 10.6 fluorescence intensity in the test with DAZ1; 1860 ± 70.5 fluorescence intensity with G3BP-1; 42.2 ± 30.1 fluorescence intensity with DAZL; 34.8 ± 9.25 fluorescence intensity in the test with NOL8. For the same sequence, the binding signal with hnRNP-A0 is 990 ± 34.9 fluorescence intensity; with NeuN, 2230 ± 258 fluorescence intensity; with hnRNP-2H9, 533 ± 18.5 fluorescence intensity; in the test with CPEB4, 55.3 ± 15.5 fluorescence intensity; with CELF5(3), 378 ± 41 fluorescence intensity; in the test with CPEB1 it was 186 ± 8.15 fluorescence intensity. In addition, the binding signal with MYEF2(3) was 261.9 ± 2.02 fluorescence intensity; with CstF-64T, 418 ± 14.4 fluorescence intensity.

The values are drawn from paper PMC11574364.
